Experimental data as given in PubChem BioAssay (NCI).
Values joined by “and” are separate entries in the source; they are usually repeats but may differ in a detail not shown here. Equal values may be shown once. Compounds without any hit were thinned out: in the full panel of roughly 83,000, 20% have a hit.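 Cell lines were cultured in 96-well plates, exposed to a single compound concentration, and assessed for percent growth 48 hours later.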 Active and inactive are the calls of the source. The calls were made as follows: active = growth percent below 10; inactive = the rest.

How the values were obtained:
Assay in all cases: NCI-60 one-dose screen, 48 h (100 = growth as untreated, 0 = no growth, -100 = all killed)
Conditions in all cases: 10 µM unless noted
NCI-H23 lung = tested on: NCI-H23 lung
NCI-H226 lung = tested on: NCI-H226 lung
NCI-H322M lung = tested on: NCI-H322M lung
HOP-62 NSCLC = tested on: HOP-62 NSCLC
NCI-H460 lung = tested on: NCI-H460 lung
HOP-92 NSCLC = tested on: HOP-92 NSCLC
NCI-H522 lung = tested on: NCI-H522 lung
A549/ATCC NSCLC = tested on: A549/ATCC NSCLC
786-0 renal = tested on: 786-0 renal
COLO 205 colon = tested on: COLO 205 colon
DU-145 prostate = tested on: DU-145 prostate
K-562 leukemia = tested on: K-562 leukemia
MALME-3M melanoma = tested on: MALME-3M melanoma
MDA-MB-231 breast = tested on: MDA-MB-231 breast
RXF 393 renal = tested on: RXF 393 renal
SF-268 CNS = tested on: SF-268 CNS
SF-295 CNS = tested on: SF-295 CNS
SF-539 CNS = tested on: SF-539 CNS
UACC-257 melanoma = tested on: UACC-257 melanoma
M14 melanoma = tested on: M14 melanoma

Measured: growth

CCC(CCCN(CC)CCc1ccccc1)OC(=O)c1cc(OC)c(OC)c(OC)c1 (stereo not given)
inactive: NCI-H23 lung 81.5% | NCI-H226 lung 89.7% | NCI-H322M lung 72.2% | HOP-62 NSCLC 68.7% | NCI-H460 lung 101% | HOP-92 NSCLC 86.4% | NCI-H522 lung 69.6% | A549/ATCC NSCLC 75.1% | 786-0 renal 89.9% | COLO 205 colon 81.1% | DU-145 prostate 104% | K-562 leukemia 76.4% | MALME-3M melanoma 98.9% | MDA-MB-231 breast 78.8% | RXF 393 renal 89.7% | SF-268 CNS 82.7% | SF-295 CNS 90.1% | SF-539 CNS 93.1% | UACC-257 melanoma 85.4% | M14 melanoma 90.1%

Oc1c(Br)cc(Cl)cc1C(c1cc(Cl)cc(Br)c1O)C(Cl)(Cl)Cl
active: NCI-H23 lung 5.88% | NCI-H460 lung 1.1% | HOP-92 NSCLC -33.5% | NCI-H522 lung -9.4% | MALME-3M melanoma -0.8% | MDA-MB-231 breast -11.3% | SF-295 CNS 9.03%
inactive: NCI-H226 lung 33.4% | NCI-H322M lung 15.2% | HOP-62 NSCLC 59.2% | A549/ATCC NSCLC 14% | 786-0 renal 26.9% | DU-145 prostate 31.1% | K-562 leukemia 13.7% | RXF 393 renal 12% | SF-268 CNS 21.9% | SF-539 CNS 30.8% | UACC-257 melanoma 33% | M14 melanoma 31.4%

Cc1cc(C(C)(CC(C)C)c2ccc(O)c(C)c2)ccc1O
inactive: NCI-H23 lung 108% | NCI-H226 lung 93% | NCI-H322M lung 94.6% | HOP-62 NSCLC 104% | NCI-H460 lung 104% | HOP-92 NSCLC 88.3% | NCI-H522 lung 92.6% | A549/ATCC NSCLC 81.5% | 786-0 renal 102% | COLO 205 colon 125% | DU-145 prostate 112% | K-562 leukemia 97.1% | MALME-3M melanoma 109% | MDA-MB-231 breast 88% | RXF 393 renal 93% | SF-268 CNS 104% | SF-295 CNS 97.8% | SF-539 CNS 96.6% | UACC-257 melanoma 84.8% | M14 melanoma 94.2%

CC1OC(OC2C(OC3CCC4(C)C(CCC5(C)C4CC=C4C6CC(C)(C)CCC6(CO)C(O)CC45C)C3(C)C)OC(C(=O)O)C(OC3OC(COC4OC(CO)C(O)C(O)C4O)C(O)C(O)C3O)C2O)C(O)C(O)C1O (stereo not given)
active: NCI-H23 lung -82.1% | NCI-H226 lung -63.6% | NCI-H322M lung -96.2% | HOP-62 NSCLC -71.6% | HOP-92 NSCLC -38.7% | NCI-H522 lung -64.9% | A549/ATCC NSCLC -70.1% | 786-0 renal -91.9% | COLO 205 colon -86% | DU-145 prostate 7.81% | K-562 leukemia -30.8% | MALME-3M melanoma -73% | MDA-MB-231 breast -86.1% | RXF 393 renal -51.2% | SF-268 CNS 1.99% | SF-295 CNS -85.2% | SF-539 CNS -84.5% | UACC-257 melanoma -49.3% | M14 melanoma -67.4%

CCCCCCCCCCCCCCCCCCOP(=O)([O-])OC1CC[N+](C)(C)CC1
active: HOP-62 NSCLC 5.84% and -72.5% | HOP-92 NSCLC -25.3% | NCI-H522 lung -52.1% and -87.8% | 786-0 renal -28.4% and -54.9% | COLO 205 colon -34.2% and -30.8% | M14 melanoma -33.9% and -72.8%
-49% (active) and 41.2% (inactive): RXF 393 renal
36.3% (inactive) and 4.21% (active): SF-539 CNS
19.5% (inactive) and 0.462% (active): SF-295 CNS
11% (inactive) and -10.4% (active): MDA-MB-231 breast
inactive: NCI-H23 lung 76.2% and 60.8% | NCI-H226 lung 48.9% and 18.8% | NCI-H322M lung 59.2% and 40% | A549/ATCC NSCLC 17.1% and 38.2% | DU-145 prostate 54.2% and 25.3% | K-562 leukemia 30.3% and 20.7% | MALME-3M melanoma 69.7% and 16.3% | SF-268 CNS 38.9% and 13.7% | UACC-257 melanoma 45.4% and 19%

S=C(N/N=C/c1ccccn1)Nc1ccccn1
active: NCI-H460 lung 2.59% | HOP-92 NSCLC -2.58% | NCI-H522 lung -39.9% | 786-0 renal 2.42% | K-562 leukemia 8.45% | RXF 393 renal 2.43% | UACC-257 melanoma -14.9% | M14 melanoma 0.168%
inactive: NCI-H23 lung 23.8% | NCI-H226 lung 12.1% | NCI-H322M lung 22.4% | HOP-62 NSCLC 13.7% | A549/ATCC NSCLC 20.7% | DU-145 prostate 28.4% | MALME-3M melanoma 10.6% | MDA-MB-231 breast 42.4% | SF-268 CNS 32% | SF-295 CNS 27.1% | SF-539 CNS 14.1%

O=C(O)C1C2CC3C(OC(=O)C31)C2Br (stereo not given)
inactive: NCI-H23 lung 103% and 95.4% | NCI-H226 lung 88.3% and 90.7% | NCI-H322M lung 101% and 106% | HOP-62 NSCLC 92.8% and 99.4% | NCI-H460 lung 98.3% and 100% | HOP-92 NSCLC 91% and 94.2% | NCI-H522 lung 72.9% and 95.6% | A549/ATCC NSCLC 79.6% and 101% | 786-0 renal 105% and 99% | DU-145 prostate 122% and 107% | K-562 leukemia 113% and 110% | MALME-3M melanoma 101% and 93.5% | MDA-MB-231 breast 103% and 115% | RXF 393 renal 98.2% and 93.5% | SF-268 CNS 109% and 106% | SF-295 CNS 96.9% and 101% | SF-539 CNS 99.5% | UACC-257 melanoma 82.7% and 95% | M14 melanoma 96.7% and 98.3%
